Rows were chosen to be rich in hits. Some 1.1% of all compounds tested hit in one or more screens of this group.
GalR3 antagonist – GalR3 antagonists in HEK293 cells, primary screen, cell-based, fluorescence readout. 360,000 tested, 0.44% active. AID 651719, 2012. HEK293 GalR3-CNG cAMP membrane potential fluorescence; galR3 body fused to GalR1 C-terminus. inhibition, % at 3 µM. Galanin receptor type 3 (Homo sapiens), O60755;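 active = inhibition above the screen-wide average plus 3 SD, cut at about 13% in these data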;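 also: forskolin and galanin both at EC90 stimulate the cells; cAMP rise reported by CNG channel membrane potential dye signal; 0% = forskolin plus galanin with DMSO and 100% = forskolin alone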
NCOA2 inhibitor – inhibition of GAL4-SRC2 driven luciferase reporter, primary screen, SRC2 inhibitor project, cell-based, luminescence; inhibition, % at 9 µM; Nuclear receptor coactivator 2 (Homo sapiens), Q15596; HEK293 GAL4-SRC2 luciferase reporter; AID 651957, 2012; 370,000 tested, 0.17% active;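 active = inhibition above the mean inhibition of all tested compounds plus 3 SD, set per campaign, cut at about 52% in these data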;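 also: 0% = DMSO treated cells and 100% = cells given Gossypol at 36 µM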
SRC1 inh – SRC1 coactivator transcriptional activity inhibitors, primary screen, cell-based, luminescence. Nuclear receptor coactivator 1 (Homo sapiens), Q15788. HEK293 GAL4-SRC1 luciferase reporter. inhibition, % at 3.6 µM. 360,000 tested, 0.12% active. AID 588354, 2011;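 active = inhibition above the campaign mean plus 3 SD, with each screening campaign given its own cutoff, cut at about 60% in these data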;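 also: 0% = DMSO treated cells and 100% = gossypol at 36 µM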
Target sequence (Q15788 whole entry, looked up, the tested form may be a part): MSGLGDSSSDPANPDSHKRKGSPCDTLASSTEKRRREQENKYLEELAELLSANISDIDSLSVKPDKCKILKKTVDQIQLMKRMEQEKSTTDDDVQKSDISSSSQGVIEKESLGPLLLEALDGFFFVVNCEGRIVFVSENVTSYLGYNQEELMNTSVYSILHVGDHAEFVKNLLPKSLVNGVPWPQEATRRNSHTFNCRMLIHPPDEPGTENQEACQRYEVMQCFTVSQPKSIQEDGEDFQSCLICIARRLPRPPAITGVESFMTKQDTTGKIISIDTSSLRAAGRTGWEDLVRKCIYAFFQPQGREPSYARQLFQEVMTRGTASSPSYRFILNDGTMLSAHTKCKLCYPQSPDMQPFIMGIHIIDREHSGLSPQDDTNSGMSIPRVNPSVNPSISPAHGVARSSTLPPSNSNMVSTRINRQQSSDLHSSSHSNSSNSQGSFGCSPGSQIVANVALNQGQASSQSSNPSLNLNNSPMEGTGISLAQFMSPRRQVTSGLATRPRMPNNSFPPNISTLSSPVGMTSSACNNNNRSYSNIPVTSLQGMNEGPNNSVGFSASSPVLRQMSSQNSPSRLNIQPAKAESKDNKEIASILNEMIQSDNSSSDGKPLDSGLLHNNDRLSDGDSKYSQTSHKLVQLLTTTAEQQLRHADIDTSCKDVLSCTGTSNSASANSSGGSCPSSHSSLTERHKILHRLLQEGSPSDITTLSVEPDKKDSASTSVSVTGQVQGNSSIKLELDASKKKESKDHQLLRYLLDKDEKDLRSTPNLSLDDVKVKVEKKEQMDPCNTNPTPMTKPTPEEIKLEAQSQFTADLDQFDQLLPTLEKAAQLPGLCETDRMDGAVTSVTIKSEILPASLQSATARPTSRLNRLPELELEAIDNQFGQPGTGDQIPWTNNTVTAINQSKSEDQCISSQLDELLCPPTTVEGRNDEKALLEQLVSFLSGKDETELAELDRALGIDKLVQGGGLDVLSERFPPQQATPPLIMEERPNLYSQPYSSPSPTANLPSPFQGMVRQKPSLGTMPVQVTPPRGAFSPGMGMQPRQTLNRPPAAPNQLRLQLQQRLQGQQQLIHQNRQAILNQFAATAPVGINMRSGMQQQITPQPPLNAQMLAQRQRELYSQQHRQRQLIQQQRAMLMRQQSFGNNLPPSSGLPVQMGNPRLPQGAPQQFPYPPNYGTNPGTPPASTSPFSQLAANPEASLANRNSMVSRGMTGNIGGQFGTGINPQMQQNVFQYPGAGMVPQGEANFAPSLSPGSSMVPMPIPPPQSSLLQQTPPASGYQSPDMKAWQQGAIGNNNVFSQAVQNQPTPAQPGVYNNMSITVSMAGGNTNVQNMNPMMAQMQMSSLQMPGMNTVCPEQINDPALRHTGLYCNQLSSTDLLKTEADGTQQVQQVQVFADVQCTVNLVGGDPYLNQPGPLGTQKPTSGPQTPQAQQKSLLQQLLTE
COUP-TFII inh – NR2F2 transcriptional activity inhibitors, primary screen, cell-based, luciferase reporter, HEK293T, luminescence. AID 686940, 2013. COUP transcription factor 2 (Homo sapiens), P24468. 370,000 tested, 0.7% active. HEK293T NGFI-A luciferase reporter. inhibition, % at 8.6 µM;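 active = inhibition above a per-plate cutoff, mean inhibition of test wells between control levels plus 3 SD, cut at about 38% in these data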;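 also: cells cotransfected with COUP-TFII expression vector driving the NGFI-A reporter; 0% = median of COUP-TF2 test wells and 100% = reporter-only cells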
LRH-1 inv ag – LRH-1 (NR5A2) inverse agonists, primary screen, cell-based, luminescence, HEK293T, StAR-luciferase reporter; Nuclear receptor subfamily 5 group A member 2 (Homo sapiens), O00482; LRH-1 transfected, 24 h; inhibition, % at 3.6 µM; 360,000 tested, 0.13% active;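 active = inhibition above the mean inhibition of all tested compounds plus 3 SD, cut at about 73% in these data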;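 also: 0% = DMSO wells and 100% = reporter-only cells lacking LRH-1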
SRC3 inh – SRC3 coactivator transcriptional activity inhibitors, primary screen, cell-based, luminescence. AID 588352, 2011. HEK293 GAL4-SRC3 luciferase reporter. inhibition, % at 3.6 µM. Nuclear receptor coactivator 3 (Homo sapiens), Q9Y6Q9. 360,000 tested, 0.17% active;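 active = inhibition above a per-campaign cutoff, the mean of all compounds plus 3 SD, cut at about 60% in these data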;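 also: 0% = DMSO-treated cells and 100% = gossypol-treated cells at 36 µM; higher means less SRC3-driven luciferase light from the GAL4 reporter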
Gal4-VP16 ctr – Gal4-VP16 luciferase reporter inhibitors, counter-screen for COUP-TFII antagonist project, cell-based, luminescence, HEK293 | shares compounds with COUP-TFII inh | inhibition, % at 8.5 µM | 2,500 tested, 25% active | AID 687007, 2013; in the data active = inhibition above about 13%
COUP-TFII conf – NR2F2 transcriptional activity inhibitors, confirmation, cell-based, luciferase reporter, HEK293, triplicate. inhibition, % at 8.5 µM. 2,500 tested, 45% active. HEK293 NGFI-A luciferase reporter, luminescence. shares compounds with COUP-TFII inh;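 active = mean inhibition over three repeats above a set limit taken from the earlier primary screen, cut at about 38% in these data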;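 also: 100% = cells given the luciferase reporter alone without the COUP-TF2 vector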
* marks the source's active call; other numbers are inactive results; . = not tested or not shown.

SMILES | GalR3 antagonist | NCOA2 inhibitor | SRC1 inh | COUP-TFII inh | LRH-1 inv ag | SRC3 inh | Gal4-VP16 ctr | COUP-TFII conf
CCOC(=O)c1cccc(NS(=O)(=O)c2c(C)[nH]c(=O)[nH]c2=O)c1 | -6 | 10 | 3 | -6 | 1 | 0 | . | .
Cc1ccccc1CN1CCCCC(NC(=O)c2ccc(-c3ccccc3)cc2)C1=O (stereo not drawn) | . | 16 | . | 57* | . | . | -15 | 41*
CCNS(=O)(=O)c1ccc(CCC(=O)N2CCN(c3ccccc3)CC2)cc1 | -6 | 29 | 5 | 43* | 0 | 10 | 9 | 4
COC(=O)C1=C(C)N(Cc2ccc(Br)cc2)C(=S)NC1c1cccc(OC)c1 (stereo not drawn) | -4 | 20 | . | 13 | . | . | . | .
CC1CCCN(c2nc(NCc3ccco3)nc(N)c2[N+](=O)[O-])C1 (stereo not drawn) | 0 | 1 | 18 | 41* | 12 | 17 | 1 | 4
CC1Cc2ccccc2N1c1ncnc(N)c1[N+](=O)[O-] (stereo not drawn) | 6 | 72* | 66* | 47* | 41 | 64* | 21* | 34
Cc1cc(/C=C2/C(=O)NN(c3ccccc3)C2=O)c(C)n1-c1ccc(O)cc1 | 0 | 23 | 39 | 57* | 37 | 37 | -42 | 31
CCCOc1ccccc1Cn1c(=O)oc2ccc(C)cc21 | -1 | 13 | -20 | 17 | -8 | -12 | . | .
CCOc1ccc(N/C(SCc2cccc([N+](=O)[O-])c2)=C(/C#N)C(N)=O)cc1 | 1 | 5 | 7 | 21 | 9 | 15 | . | .
O=C1CC(c2ccc3c(c2)OCO3)Sc2nc3ccccc3n21 (stereo not drawn) | -6 | 2 | 29 | 42* | 39 | 37 | -72 | 36
COc1ccc(-c2ccc3c(n2)CCCN3S(=O)(=O)c2ccc(OC)cc2)cc1 | -4 | -2 | . | 19 | . | . | . | .
COc1ccc(S(=O)(=O)Nc2ccc(F)cc2)cc1N(C)S(=O)(=O)c1ccc(Cl)cc1 | -5 | 7 | -6 | 14 | -3 | 0 | . | .
O=C1NC(=O)C2(CCc3ccccc32)N1 (stereo not drawn) | -4 | 15 | -3 | 2 | 2 | 14 | . | .
CC(=O)Nc1ccc(NC(=O)c2ccc(OCc3c(C)noc3C)cc2)cc1 | -5 | 22 | -2 | 5 | 11 | -25 | . | .
COc1cc(C(=O)NCC(=O)N/N=C/c2cccnc2)cc(OC)c1OC | -9 | -30 | 7 | 4 | -2 | -27 | . | .
COc1cc(C(=O)Nc2nc3ccccc3[nH]2)ccc1OC(F)F | -2 | -24 | -58 | 15 | -95 | -48 | . | .
COc1ccc(C(=O)OCCN2CCN(C3CN(Cc4cn(Cc5ccccc5C(F)(F)F)nn4)S(=O)(=O)C3)CC2)cc1OC (stereo not drawn) | . | 14 | . | 48* | . | . | 0 | 17
CC1(C(=O)Nc2ccc3[nH]ncc3c2)CCN1C(=O)Cc1ccc(-c2ccccc2)cc1 (stereo not drawn) | -6 | 25 | 2 | 47* | -7 | -11 | 2 | 22
S=C(NCC1(c2ccccc2)CCCC1)Nc1ccccc1 | -11 | 12 | -7 | 42* | 14 | 18 | 4 | 8
COC(=O)[C@]12C[C@H](CC(=O)NCCC(C)C)C(=O)N(Cc3ccc4c(c3)OCO4)C1=C[C@H](COCc1ccccc1)O[C@@H]2C | -6 | -11 | . | 0 | . | . | . | .
CC1(C(=O)Nc2cccc(C#N)c2)CCN1C(=O)Cc1ccc(-c2ccccc2)cc1 (stereo not drawn) | -3 | 2 | 9 | 52* | 14 | 12 | 1 | 28
COCCC1CCCCN1C(=O)c1cc(COc2ccc(-n3cncn3)cc2)on1 (stereo not drawn) | -4 | 23 | 12 | 44* | 31 | 28 | 1 | 41*
O=C(Nc1ccc(CN2CCOCC2)cc1)c1ccc(-c2cccc(Cl)c2)o1 | 2 | -3 | 3 | 62* | -9 | 16 | -18 | -6
O=Cc1ccc(-c2ccc(Cl)cc2Cl)[nH]1 | -10 | -5 | -34 | 1 | -4 | -7 | . | .
CC(C)c1ccc(-n2c(-c3ccccc3)c[n+]3c2CCc2ccccc2-3)cc1 | -2 | 40 | 50 | 89* | 81* | 77* | 28* | 87*
SMILES | GalR3 antagonist | NCOA2 inhibitor | SRC1 inh | COUP-TFII inh | LRH-1 inv ag | SRC3 inh | Gal4-VP16 ctr | COUP-TFII conf
Nc1nc2ncc(CNc3ccc(C(=O)N[C@@H](CCC(=O)O)C(=O)O)cc3)nc2c(=O)[nH]1 | -6 | 15 | -6 | -7 | -17 | 8 | . | .
CS(=O)(=O)Nc1ccc(N2CCN(c3ccc(C(F)(F)F)cn3)CC2)nc1 | -4 | 16 | 1 | 43* | 9 | 14 | -3 | 11
N=C1C=CC(=C(c2ccc(N)cc2)c2ccc(N)cc2)C=C1 | -6 | -19 | 30 | 46* | 46 | 55 | 14* | 63*
COc1cc(N(C)C)ccc1C=c1c2ccccc2n2c1cc(-c1ccccc1)[n+]2C | -7 | -54 | 23 | 67* | 69 | 63* | 9 | 73*
C#CCN1C(=O)[C@]2(OCCC=C[C@H]2C)c2ccccc21 | 2 | -5 | . | -15 | . | . | . | .
COc1ccc(-n2c(C)c([N+](=O)[O-])c3ccc(O)c(CN(C)C)c32)cc1 | -6 | 54* | 69* | 41* | 28 | 61 | 29* | 33
CC(=NCc1ccco1)c1c(C)[nH]n(-c2nc3ccccc3s2)c1=O | -8 | 46 | 12 | 62* | 3 | 20 | -125 | -23
COC(=O)C[C@@H]1CC[C@H]2[C@@H](COc3ccc(NC(=O)c4ccc(Cl)cc4)cc3C(=O)N2C)O1 | . | -8 | . | -5 | . | . | . | .
CC(C)(C)c1ccc(-c2noc(CCC(N)=O)n2)cc1 | -4 | 83* | 51 | 85* | 76* | 59 | 72* | 88*
Cc1nn(C(C)(C)C)c(C)c1/C=N/OC(=O)Nc1ccc(Cl)c(Cl)c1 | 0 | 70* | 60 | 69* | 25 | 79* | 49* | 84*
C#CCOCCOCCOCCNc1nc(N2CCN(C(=O)Cn3cc(CCCN=C(N)N)nn3)CC2)nc(N2CCN(C(=O)[C@H](Cc3ccc(O)cc3)n3cc(CCO)nn3)CC2)n1 | . | . | . | 11 | . | . | . | .
COc1ccc(/C=N\NC(=O)Cc2cccn2C)cc1OCc1ccccc1 | . | -8 | . | 10 | . | . | . | .
O=C(COC(=O)c1ccc(Sc2ncn[nH]2)c([N+](=O)[O-])c1)Nc1ccc(Cl)c(Cl)c1 | . | -6 | . | -14 | . | . | . | .
CN(C)c1ccc(C2Nc3ccccc3C(=O)N2CCCN2CCOCC2)cc1 (stereo not drawn) | 3 | 39 | 16 | 47* | 9 | 12 | -11 | -15
